From PubChem BioAssay AID449762 (Southern Research Specialized Biocontainment Screening …, 2010)
Out of some 330,000 compounds screened, about 1,900 (0.58%) were called active. Another 4% or so got no clear call; they are omitted. No stated cut-off is given here; in the data, inconclusive means inhibition above about 70% without an active follow-up result; inactive means below that. Only a sample is shown. Results with a measured potency or affinity are listed apart.

experiment: M. tuberculosis growth inhibition, HTS (AID 449762);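 further: bacterial growth assessed after seven days of incubation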; details: M. tuberculosis H37Rv growth inhibition, 7H9 media; at 25 µM; hits give high values

SMILES | inhibition
CCCNC(=O)OCc1cccnc1Sc1ccc(C)cc1 | 3.87% (inactive)
CC(C)(C)OC(=O)N1CCC[C@H]1c1nnc(SCc2c(F)cccc2Cl)o1 | 5.9% (inactive)
Cc1noc(C)c1COC(=O)c1ccc(-c2nc3ccccc3s2)s1 | -0.34% (inactive)
CCCNC(=O)c1ccc(-c2nc3ccccc3s2)s1 | 11% (inactive)
CCCN(CC(=O)Nc1cc(Cl)ccc1Cl)C(=O)c1ccccn1 | -9.27% (inactive)
O=C(NC1CCC(=O)N(CCSc2ccccc2)CC1)OCc1ccccc1 (stereo unspecified) | 1.1% (inactive)
Cc1ccc(SCCN2CCC(NC(=O)OCc3ccccc3)CCC2=O)cc1 (stereo unspecified) | -5.79% (inactive)
COc1cc(C(C(=O)NCC2CCCO2)N(C(=O)Cn2nnc3ccccc32)c2ccc(C(C)=O)cc2)ccc1O (stereo unspecified) | -7.43% (inactive)
CCCCNC(=O)C1CC(c2ccccc2[N+](=O)[O-])=NO1 (stereo unspecified) | 0.43% (inactive)
CCOC(=O)c1ccc(CSc2nnc(N)s2)cc1 | 3.29% (inactive)
CCOC(=O)CSc1nc(C2CC2)cc(-c2ccc(Cl)cc2)c1C#N | -4.91% (inactive)
Clc1ccc(-c2nnc(Sc3nc4ccccc4o3)c3ccccc23)cc1 | -4.13% (inactive)
Cc1ccc(-c2nnc(Sc3nc4ccccc4o3)c3ccccc23)cc1 | -10.4% (inactive)
CCc1nc2cccnc2n1-c1ccc(CC(=O)O)cc1 | -1.43% (inactive)
Fc1ccc(N2CCN(C(=S)NCc3ccco3)CC2)cc1 | 1.09% (inactive)
CC1CCCN(C(=S)SCC(=O)c2cc(Br)cc(Br)c2O)C1 (stereo unspecified) | 1.93% (inactive)
O=C(CSC(=S)N1CCCC1)c1ccccc1 | -7.15% (inactive)
Cc1cc(NC(=O)CSc2n[nH]c(CC(C)C)n2)no1 | -10.9% (inactive)
Cc1ncc(CN2CCC(n3nccc3NC(=O)c3ccccc3)CC2)s1 | -15.1% (inactive)
CCn1cc2nc(SCC(=O)Nc3ccc(F)cc3F)n(Cc3ccccc3)c(=O)c2n1 | -4.3% (inactive)
CN(C)CCCN(C(=O)c1ccc(Br)s1)c1nc2cc3c(cc2s1)OCCO3 | 9.92% (inactive)
CN(C)CCCN(C(=O)c1cc2cc([N+](=O)[O-])ccc2s1)c1nc2cc3c(cc2s1)OCCO3 | -1.83% (inactive)
COc1ccc(C(C[N+](=O)[O-])c2c(-c3ccccc3)cc3ccccn23)cc1OC (stereo unspecified) | -0.65% (inactive)

SMILES | inhibition
COc1ccc(C(C[N+](=O)[O-])c2c(-c3ccccc3)cc3ccccn23)cc1 (stereo unspecified) | -3.56% (inactive)
Cc1cccc(Cn2c(SCC(=O)Nc3ccccc3)nc3c2c(=O)[nH]c(=O)n3C)c1 | -13.5% (inactive)
CCCC(c1nnnn1CC1CCCO1)N1CCN(c2cc(Cl)ccc2C)CC1 (stereo unspecified) | 1.1% (inactive)
CCCCCCCc1nc2nc(C)c(Br)c(=O)n2[nH]1 | 8.34% (inactive)
CCCn1c(SCC(=O)Nc2ccc3c(c2)OCCO3)nnc1-c1ccco1 | -7.16% (inactive)
O=C(C[C@H]1C/C=C\C[C@H](NC(=O)OCC2c3ccccc3-c3ccccc32)C(=O)OC[C@@H]2CCCN2C1=O)N[C@H](CO)Cc1ccccc1 | -0.02% (inactive)
O=C(C[C@@H]1C/C=C\C[C@H](NC(=O)OCC2c3ccccc3-c3ccccc32)C(=O)OC[C@@H]2CCCN2C1=O)N[C@@H](CO)Cc1ccccc1 | 1.79% (inactive)
Cc1occc1-c1nnc(SCC(=O)N(C)c2ccccc2)n1C | -1.83% (inactive)
CC(=O)c1ccc(OCC(O)COc2ccc(C(C)=O)cc2)cc1 | 6.86% (inactive)
CC(C)(c1ccccc1)c1ccc(OCC(O)CN2CCCC2)cc1 (stereo unspecified) | 1.65% (inactive)
O=C(O)c1ccc(NC(=O)c2cccc(S(=O)(=O)Nc3ccc(C(=O)O)cc3)c2)cc1 | -1.83% (inactive)
O=C(CN1CCN(c2ccc(O)cc2)CC1)Nc1ccccc1C(=O)NCCc1ccccc1 | -9.61% (inactive)
COc1ccccc1N1CCN(CC(=O)Nc2ccccc2C(=O)NCCc2ccccc2)CC1 | 33.8% (inactive)
COc1cc(NS(=O)(=O)c2cc3c(cc2C)NC(=O)CO3)cc(OC)c1 | -11.6% (inactive)
OC(Cn1ccnc1)c1ccc(Cl)cc1Cl (stereo unspecified) | -8.18% (inactive)
OC(COc1ccc(Cl)cc1Cl)Cn1ccnc1 (stereo unspecified) | -1.41% (inactive)
CCOC(=O)C1=C(CC)Nc2ccccc2N/C1=N\S(=O)(=O)c1ccccc1OC | -0.62% (inactive)
CC1(C)Cc2c(sc(NC(=O)C(C)(C)C)c2C#N)C(C)(C)N1 | -3.46% (inactive)
COc1cc(N=c2ssnc2Cl)cc(OC)c1OC | -3.23% (inactive)
Cc1ccc(N=c2ssnc2Cl)cc1 | 0.3% (inactive)
O=C(O)c1ccc(S(=O)(=O)N2CCC(n3nnc4cc(C(F)(F)F)ccc43)CC2)cc1 | 1.41% (inactive)
C/C(=N\Nc1cc(Cl)nc(C)n1)c1ccccc1 | 5.34% (inactive)
C/C(=N\Nc1cc(Cl)nc(C)n1)c1ccc(C)cc1 | 66.8% (inactive)

SMILES | inhibition
Cc1ccc(S(=O)(=O)N2CCN(C(=O)COC(=O)/C=C/c3ccc(F)cc3)CC2)c(C)c1 | -1.22% (inactive)
CCCOc1ccc(N2CC(C(=O)Nc3ccccc3C(=O)NC)CC2=O)cc1 (stereo unspecified) | -2.1% (inactive)
COc1ccc(C(=O)CSc2ncnc3nc[nH]c23)cc1 | -0.73% (inactive)
O=C(CSc1ncnc2nc[nH]c12)c1ccccc1 | 9.21% (inactive)
O=C(c1ccc(Cl)cc1)C1CCN(C(=O)c2ccc(F)cc2)CC1 | 4.03% (inactive)
Cc1cc(C)cc(OC(=O)CCN2C(=O)c3ccccc3C2=O)c1 | -5.68% (inactive)
Cc1ccc(OC(=O)CN2C(=O)c3ccccc3C2=O)cc1C | -4.28% (inactive)
CC(C)c1ccc(OCC(=O)N(Cc2ccco2)C2CCS(=O)(=O)C2)cc1 (stereo unspecified) | 11.8% (inactive)
CCC(=O)N1CC(=O)Nc2ccc(F)cc2C1c1ccccc1 (stereo unspecified) | -3.58% (inactive)
CC(C)NC(=O)N(C)C[C@H]1Oc2c(NC(=O)C3CC3)cccc2C(=O)N([C@H](C)CO)C[C@@H]1C | 1.1% (inactive)
CCOc1cccc(N(C(=O)C2COc3ccccc3O2)C(C(=O)NC2CCCCC2)c2ccc(O)cc2)c1 (stereo unspecified) | -4.43% (inactive)
CC(C)CCNC(=O)C(c1ccc(O)cc1)N(Cc1cccs1)C(=O)C1COc2ccccc2O1 (stereo unspecified) | 22.4% (inactive)
CC(=O)N1CCOc2ccc(S(=O)(=O)N3CCC(C(=O)Nc4ccc(C)c(C)c4)CC3)cc21 | 5.83% (inactive)
CC(Oc1ccc2c3c(c(=O)oc2c1)CCCC3)C(=O)NCc1ccccn1 (stereo unspecified) | 33.2% (inactive)
CC(Oc1cc2oc(=O)c3c(c2cc1Cl)CCC3)C(=O)NCc1ccccn1 (stereo unspecified) | 31% (inactive)
CCNc1cc(N2CCN(C)CC2)ccc1[N+](=O)[O-] | -1.18% (inactive)
COc1cccc(NC(=S)N2CCc3cc(OC)c(OC)cc3C2)c1 | 1.01% (inactive)
CCOc1ccc(S(=O)(=O)N(C)c2ccc(OCC(=O)NCc3ccc(C(=O)OC)cc3)cc2)cc1 | -3.45% (inactive)
Cc1cccn2c(=O)c3cc(C(=O)NCCc4ccccc4)c(=N)n(CC4CCCO4)c3nc12 (stereo unspecified) | 4.7% (inactive)
FC(F)(F)c1cc(Cl)c2nc(-c3ccccc3)cn2c1 | 4.79% (inactive)
O=C(Nc1ccccc1)N(C1=NCCC1)c1ccc(OC(F)F)cc1 | -0.82% (inactive)
COc1ccc(N(C(=O)Nc2ccc(Cl)cc2)C2=NCCC2)cc1 | 42.5% (inactive)
O=C(c1cc(COc2ccc(F)cc2F)on1)N1CC[C@@H]2CCCC[C@H]2C1 | 8.08% (inactive)

SMILES | inhibition
COCC1CCN(C(=O)c2cc(COc3ccc(F)cc3F)on2)C1 (stereo unspecified) | -0.65% (inactive)
CC(NC(=O)c1cc(F)c(F)cc1Cl)C1CC2CCC1C2 (stereo unspecified) | 9.14% (inactive)
O=C(Nc1cccc(F)c1)N1CCN(C/C=C/c2ccccc2)CC1 | -4.24% (inactive)
Cc1cc(C)cc(NC(=O)N2CCN(C/C=C/c3ccccc3)CC2)c1 | 6.44% (inactive)
O=C1NC(=O)C2(Cc3ccccc3N3CCCC32)C(=O)N1Cc1ccccc1 (stereo unspecified) | -3.61% (inactive)
C=CCNC(=O)/C(=C/c1cn(-c2ccccc2)nc1-c1cccc([N+](=O)[O-])c1)NC(=O)c1ccccc1 | 9.03% (inactive)
O=[N+]([O-])/C(N=Nc1ccccc1)=N\Nc1ccccc1 | -2.92% (inactive)
NC(=O)/C(N=Nc1ccccc1)=N/Nc1ccccc1 | 63.8% (inactive)
O=C(Cn1nnc(-c2ccc(S(=O)(=O)N3CCCC3)cc2)n1)Nc1ccccc1-n1cccc1 | -4.45% (inactive)
CN(CC(=O)Nc1ccc(F)cc1[N+](=O)[O-])Cc1ccccc1 | 6.03% (inactive)
Cc1cc(C(=O)O/N=C(\N)c2ccc(C(C)(C)C)cc2)no1 | 0.64% (inactive)
CCOC(=O)c1cc(/C(C)=N/OC(=O)c2ccc(Cl)cc2)on1 | 47.9% (inactive)
COc1cccc2c(=O)c3c([nH]c12)OC(C)(C)C3 | 1.96% (inactive)
NC(=O)c1ccsc1NC(=O)c1cc(=O)c2ccccc2o1 | 1.83% (inactive)
CC1=C(C(N)=O)C(c2ccccc2F)NC(=O)N1 (stereo unspecified) | -4.59% (inactive)
O=C(N/N=C/c1ccc(F)cc1)c1cccc(NC(=O)c2ccc(F)cc2)c1 | 9.14% (inactive)
CC(C)(C)NC(=O)COC(=O)c1cc(Cl)ccc1[N+](=O)[O-] | -0.3% (inactive)
CC(NC(=O)COC(=O)c1ccc(Cl)cc1O)c1ccc(F)cc1 (stereo unspecified) | 2.35% (inactive)
CCOC(=O)c1ccc[n+](CC(=O)c2ccc(OC)cc2)c1 | -6.92% (inactive)
CN(C)/C=C/C(=O)c1ccc([N+](=O)[O-])c(CS(=O)(=O)c2ccccc2)c1 | 4.59% (inactive)
OC1CCN(c2cc(-c3ccccc3)nc3cc(-c4ccc(F)cc4)nn23)CC1 | 14.2% (inactive)
Fc1ccc(-c2cc3nc(-c4ccccc4)cc(N4CCOCC4)n3n2)cc1 | -0.86% (inactive)
